Reference: a collection of fitness landscapes (doi:10.1126/science.1257360)
Whole data set: some 140,000 sequences, median “enrichment ratio after two sorts for PhoP signalling” near 0, cut for the highest 2% near 11. The list comes from a sample in which the highest values are over-represented; it also holds similar and randomly drawn sequences.

B1: PhoQ; a variant is named by its letters at X, in order, P23837 (parent)
chain: MKKLLRLFFPLSLRVRFLLATAAVVLVLSLAYGMVALIGYSVSFDKTTFRLLRGESNLFYTLAKWENNKLHVELPENIDKQSPTMTLIYDENGQLLWAQRDVPWLMKMIQPDWLKSNGFHEIEADVNDTSLLLSGDHSIQQQLQEVREDDDDAEMTHSVAVNVYPATSRMPKLTIVVVDTIPVELKSSYMVWSWFIYVLSANLLLVIPLLWVAAWWSLRPIEALAKEVRELEEHNRELLNPATTRELTSLVRNLNRLLKSERERYDKYRTTLTDLTHSLKTPLXXLQXXLRSLRSEKMSVSDAEPVMLEQISRISQQIGYYLHRASMRGGTLLSRELHPVAPLLDNLTSALNKVYQRKGVNISLDISPEISFVGEQNDFVEVMGNVLDNACKYCLEFVEISARQTDEHLYIVVEDDGPGIPLSKREVIFDRGQRVDTLRPGQGVGLAVAREITEQYEGKIVAGESMLGGARMEVIFGRQHSAPKDE

Variants of: B1
Assay: enrichment ratio after two sorts for PhoP signalling (ratio (wild type AVST 3.29)); higher = more functional
Details: with PhoP (E. coli)

Variant	enrichment ratio
RRYY	≤ 0.25
YGSL	≤ 0.25
RGLA	≤ 0.25
AGLT	7.3
NGLA	≤ 0.25
AGLA	4.99
RGLT	≤ 0.25
AGLS	13.8
TGLA	27.5
IPEP	≤ 0.25
NGLT	≤ 0.25
TGLT	13.5
ECEP	15.1
RYEP	≤ 0.25
VHMY	≤ 0.25
LARA	≤ 0.25
WQQI	≤ 0.25
FPEF	≤ 0.25
IHDS	≤ 0.25
DVNT	≤ 0.25
WIWI	≤ 0.25
NGLN	≤ 0.25
KSWI	≤ 0.25
TGWI	26.1

Variant	enrichment ratio
CFLN	≤ 0.25
TGLN	25.4
TGLS	14.9
EHHF	≤ 0.25
EHHE	≤ 0.25
NGLS	≤ 0.25
EHHK	14.4
RGLS	≤ 0.25
FPGM	≤ 0.25
LGWH	≤ 0.25
GMYH	≤ 0.25
PFMM	≤ 0.25
RQLT	≤ 0.25
HMPW	≤ 0.25
GHLA	≤ 0.25
DNNV	≤ 0.25
TWFG	≤ 0.25
WQAF	≤ 0.25
SIAW	16.5
WIAW	≤ 0.25
YTAW	≤ 0.25
KYAW	≤ 0.25
STAW	13.1
SQAW	≤ 0.25

Variant	enrichment ratio
FGTC	≤ 0.25
RLLI	≤ 0.25
DHVP	≤ 0.25
YTSI	≤ 0.25
KQSI	≤ 0.25
LTSI	≤ 0.25
TTSI	17.1
ITSI	≤ 0.25
CTSI	19.6
PECL	≤ 0.25
DRWN	≤ 0.25
METT	13
QETT	≤ 0.25
MFTT	≤ 0.25
NETT	≤ 0.25
TETT	25.2
MHTT	≤ 0.25
DEMI	≤ 0.25
SQNC	≤ 0.25
EVAF	≤ 0.25
GNFR	≤ 0.25
PGNR	≤ 0.25
RASR	≤ 0.25
SEIC	32.9

Variant	enrichment ratio
SEAV	13.6
SEAE	5.82
DDIA	≤ 0.25
MEIC	11
SEIS	8.01
SPIA	≤ 0.25
SEWV	0.784
SEIA	13.7
STAV	5.94
SERC	≤ 0.25
SEIV	18.7
DHWR	≤ 0.25
MSEQ	≤ 0.25
LCAF	≤ 0.25
MMGP	≤ 0.25
YYDN	≤ 0.25
PLDS	≤ 0.25
NPKR	≤ 0.25
FGMH	≤ 0.25
SEMW	≤ 0.25
DDIY	≤ 0.25
SEEV	1.98
SEFV	11.8
SEIY	21.5

Variant	enrichment ratio
SQIG	9.99
SEMV	23.8
KYIY	≤ 0.25
SEIG	13.1
SEPV	≤ 0.25
SPIG	≤ 0.25
SFFV	≤ 0.25
KQPW	≤ 0.25
DFRP	≤ 0.25
WSND	≤ 0.25
AMAT	3.36
YYEG	≤ 0.25
ESCY	≤ 0.25
SRIC	≤ 0.25
LWNH	≤ 0.25
LGQL	≤ 0.25
QDGH	≤ 0.25
DWCM	≤ 0.25
FQCM	10.7
NQCM	≤ 0.25
HFCM	1.37
SQCM	19.2
EQCM	≤ 0.25
HECK	≤ 0.25

Variant	enrichment ratio
IQCM	≤ 0.25
HECM	24
TQCM	33.7
SNCM	11.2
KQCM	≤ 0.25
SQKE	≤ 0.25
PCCP	≤ 0.25
PFFR	≤ 0.25
LMAE	≤ 0.25
MLGA	≤ 0.25
SMKT	≤ 0.25
AWAS	≤ 0.25
IGQR	≤ 0.25
DAQH	≤ 0.25
STHG	≤ 0.25
QEHG	11.2
MEHG	11.9
MTHG	≤ 0.25
YYHG	≤ 0.25
QPHG	≤ 0.25
HDSR	≤ 0.25
DTEC	≤ 0.25
LQRA	≤ 0.25
AIQG	≤ 0.25

Variant	enrichment ratio
YGYF	≤ 0.25
GGAK	≤ 0.25
NGRQ	≤ 0.25
SLNN	≤ 0.25
SNCL	14.4
SRNN	≤ 0.25
SNQN	≤ 0.25
SNMN	22.4
SNNN	16.8
SPVN	≤ 0.25
HEMN	≤ 0.25
SNPN	≤ 0.25
NQCL	≤ 0.25
SNVN	13.3
IQCL	≤ 0.25
TFHC	≤ 0.25
NQTW	≤ 0.25
ARRF	≤ 0.25
VRLN	≤ 0.25
SQVN	20.3
SRCL	6.4
SNSL	16.8
SQSL	9.58
SPVY	≤ 0.25

Variant	enrichment ratio
SLVN	1.02
NQVN	≤ 0.25
SRSL	≤ 0.25
GQCL	7.51
SQCL	12.1
SQVY	14.2
SLVY	≤ 0.25
GRRN	≤ 0.25
QVFR	≤ 0.25
QFNA	≤ 0.25
FSTQ	≤ 0.25
NDYC	≤ 0.25
PTST	≤ 0.25
QIDF	≤ 0.25
NSVL	≤ 0.25
LHGW	≤ 0.25
NGIL	≤ 0.25
LHHH	≤ 0.25
ELYP	≤ 0.25
SNRL	≤ 0.25
MKVN	≤ 0.25
MEVN	17.3
WNMN	12
MNSL	4.59

Variant	enrichment ratio
LNSL	≤ 0.25
QEVN	≤ 0.25
SNNL	13.1
WRMN	≤ 0.25
TNSL	12.2
WNNL	≤ 0.25
SNEL	≤ 0.25
GPCQ	≤ 0.25
HTRL	≤ 0.25
WHQP	≤ 0.25
WEDV	≤ 0.25
HDYF	≤ 0.25
AHNC	≤ 0.25
WAWV	≤ 0.25
PHYI	≤ 0.25
CVSM	≤ 0.25
WFSM	≤ 0.25
CFSM	18.5
TGSM	23.5
RGSM	≤ 0.25
GGSM	7.14
KTCN	≤ 0.25
HRWF	≤ 0.25
DYHL	≤ 0.25

Variant	enrichment ratio
MIWN	≤ 0.25
MFCN	≤ 0.25
MICI	0.945
MINL	≤ 0.25
MICN	31.9
MILN	17.5
MIRW	≤ 0.25
SSFG	≤ 0.25
ACWL	≤ 0.25
ACVT	1.11
ACLT	11.7
AILK	2.69
ACLK	13.7
ACWI	≤ 0.25
ACLV	16
ACIV	0.927
ACHK	≤ 0.25
ACVL	5.91
ACLL	13.3
ACNT	≤ 0.25
FPKK	≤ 0.25
KLEK	≤ 0.25
STHN	≤ 0.25
CFKF	≤ 0.25

Variant	enrichment ratio
MMGD	≤ 0.25
TVTR	2.26
TRGD	≤ 0.25
QIWC	≤ 0.25
KYLR	≤ 0.25
TGGL	3.52
YWNM	≤ 0.25
YRPI	≤ 0.25
ACLA	11.6
ACCN	12.1
KCCN	≤ 0.25
ACLN	13.6
ACLI	5.06
ACLS	6.09
AKCN	5.46
ACIC	9.45
ACYM	0.253
ACLC	12.2
ACNS	≤ 0.25
ACDS	0.253
KVRT	≤ 0.25
AYPT	≤ 0.25
QIHR	≤ 0.25
QDCY	≤ 0.25

Variant	enrichment ratio
AARG	≤ 0.25
DLGS	≤ 0.25
VYSL	≤ 0.25
PPRP	≤ 0.25
PSLE	≤ 0.25
QMSW	≤ 0.25
ACNY	0.855
ACGY	≤ 0.25
ACLY	15.2
WFSN	≤ 0.25
ISKP	≤ 0.25
LFTC	≤ 0.25
AIVG	7.78
WIVC	≤ 0.25
KKVC	≤ 0.25
AKVG	≤ 0.25
AIVC	19.1
AKVC	15.3
VMGF	≤ 0.25
TSMD	10.7
TSWG	16.6
FSQV	≤ 0.25
TSMG	13
KSMS	≤ 0.25

Variant	enrichment ratio
LCWG	≤ 0.25
KSMG	≤ 0.25
KSQV	≤ 0.25
MMWG	≤ 0.25
FSMS	1.68
TSMS	26.4
TSQV	12.2
EDGN	≤ 0.25
WMLF	≤ 0.25
DHGA	≤ 0.25
GPST	≤ 0.25
FTYH	≤ 0.25
IRVV	≤ 0.25
DYPQ	≤ 0.25
EQAY	≤ 0.25
NSWL	1.26
WSSA	≤ 0.25
FRMR	≤ 0.25
